“And” between values parts separate entries of the source, which are not always exact repeats. Equal entries are not always repeated. The whole screen tested about 5,500 compounds, of which about 2,000 (36%) were called active. Roughly 18% stayed inconclusive and do not appear here. Cut-off read from the data, not from the text of the source: active = normalized growth mostly below about 0.91 (no sharp cut-off); inconclusive = no clear call, values can overlap the other calls; inactive = mostly above about 0.92. The list shows a part of the results.
Experiment: chemical genetic growth profiling, strain panel (AID 1159580);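 note: tested at 20 µM; growth read once vehicle control cultures reached saturation at 30 °C; 1 = growth at the plate median or of vehicle wells; lower values mean less growth of the strain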
Details: S. cerevisiae deletion strains, growth OD

Measured: normalized growth

CC(C)CC1C(=O)N2CCC[C@H]2C2(O)O[C@](NC(=O)C3C=C4c5cccc6[nH]c(Br)c(c56)C[C@H]4N(C)C3)(C(C)C)C(=O)N12 (stereo partly specified)
inactive: locus YAL013W, strain DEP1, active compounds read low 0.989 | locus YAL021C, strain ccr4, active compounds read low 0.976 | locus YAL026C, strain drs2, active compounds read low 0.991 | locus YAL030W, strain snc1, active compounds read low 0.998 | locus YBL061C, strain skt5, active compounds read low 0.987 | locus YBR009C, strain hhf1, active compounds read low 0.996 | locus YBR021W, strain FUR4, active compounds read low 0.996 | locus YBR023C, strain chs3, active compounds read low 0.992 | locus YBR171W, strain sec66, active compounds read low 0.981 | locus YBR229C, strain ROT2, active compounds read low 0.993 | locus YBR231C, strain swc5, active compounds read low 0.968 | locus YBR279W, strain paf1, active compounds read low 0.988 | locus YCL011C, strain gbp2, active compounds read low 0.976 | locus YCL016C, strain dcc1, active compounds read low 0.995 | locus YCL029C, strain bik1, active compounds read low 0.961 | locus YCL069W, strain vba3, active compounds read low 0.997 | locus YCR088W, strain abp1, active compounds read low 0.99 | locus YDL005C, strain med2, active compounds read low 0.987 | locus YDL035C, strain GPR1, active compounds read low 0.993 | locus YDL040C, strain nat1, active compounds read low 0.984 | locus YDL074C, strain BRE1, active compounds read low 0.974 | locus YDL101C, strain DUN1, active compounds read low 0.988 | locus YDL134C, strain PPH21, active compounds read low 0.992 | locus YDL185W, strain tfp1, active compounds read low 0.947 | locus YDL192W, strain arf1, active compounds read low 0.965 | locus YDR001C, strain nth1, active compounds read low 0.972 | locus YDR069C, strain doa4, active compounds read low 0.983 | locus YDR101C, strain arx1, active compounds read low 0.984 | locus YDR137W, strain rgp1, active compounds read low 0.885 | locus YDR150W, strain NUM1, active compounds read low 0.976 | locus YDR159W, strain sac3, active compounds read low 0.989 | locus YDR162C, strain NBP2, active compounds read low 0.989 | locus YDR195W, strain ref2 0.962 | locus YDR297W, strain sur2, active compounds read low 0.976 | locus YDR318W, strain mcm21, active compounds read low 0.977 | locus YDR334W, strain swr1, active compounds read low 0.973 | locus YDR335W, strain msn5, active compounds read low 0.995 | locus YDR388W, active compounds read low 0.989 | locus YDR392W, strain spt3, active compounds read low 0.959 | locus YDR502C, strain sam2, active compounds read low 0.972 | locus YEL003W, strain gim4, active compounds read low 0.981 | locus YEL037C, strain rad23, active compounds read low 0.989 | locus YEL061C, strain CIN8 (second series), active compounds read low 0.995 | locus YEL061C, strain CIN8, active compounds read low 0.982 | locus YER015W, strain faa2, active compounds read low 0.972 | locus YER016W, strain bim1, active compounds read low 0.982 | locus YER110C, active compounds read low 0.964 | locus YER111C, strain swi4, active compounds read low 0.993 | locus YER155C, strain BEM2 (second series), active compounds read low 0.973 | locus YER155C, strain BEM2, active compounds read low 0.985 | locus YER167W, strain BCK2, active compounds read low 0.961 | locus YFR010W, strain ubp6, active compounds read low 1.01 | locus YGL078C, strain dbp3, active compounds read low 0.965 | locus YGL086W, strain mad1, active compounds read low 0.97 | locus YGL167C, strain pmr1, active compounds read low 0.974 | locus YGL173C, strain kem1, active compounds read low 1 | locus YGL227W, strain vid30, active compounds read low 0.994 | locus YGL240W, strain doc1, active compounds read low 0.943 | locus YGL248W, strain PDE1, active compounds read low 0.987 | locus YGL253W, strain hxk2, active compounds read low 0.993 | locus YGR078C, strain PAC10, active compounds read low 0.989 | locus YGR135W, strain pre9, active compounds read low 0.982 | locus YGR229C, strain SMI1, active compounds read low 1.01 | locus YGR252W, strain gcn5, active compounds read low 1.14 | locus YHR013C, strain ard1, active compounds read low 0.945 | locus YHR027C, strain rpn1, active compounds read low 0.962 | locus YHR030C, strain SLT2, active compounds read low 0.981 and 0.978 | locus YHR079C, strain IRE1 (second series), active compounds read low 0.982 | locus YHR079C, strain IRE1, active compounds read low 0.986 | locus YHR094C, strain hxt1, active compounds read low 0.966 | locus YHR129C, strain ARP1, active compounds read low 0.985 | locus YHR142W, strain chs7, active compounds read low 1.01 | locus YHR200W, strain rpn10, active compounds read low 0.976 | locus YIL066C, strain RNR3, active compounds read low 0.981 | locus YIL073C, strain SPO22, active compounds read low 0.925 | locus YIL125W, strain kgd1, active compounds read low 0.965 | locus YIR030C, strain dcg1, active compounds read low 0.987 | locus YJL092W, strain hpr5, active compounds read low 0.968 | locus YJL095W, strain BCK1 (second series), active compounds read low 0.999 | locus YJL095W, strain BCK1, active compounds read low 0.971 and 0.976 | locus YJL115W, strain asf1, active compounds read low 0.958 | locus YJL129C, strain trk1, active compounds read low 0.957 | locus YJL134W, strain LCB3, active compounds read low 0.983 | locus YJL154C, strain vps35, active compounds read low 0.979 | locus YJL164C, strain tpk1, active compounds read low 0.997 | locus YJL166W, strain qcr8, active compounds read low 0.996 | locus YJL168C, strain set2, active compounds read low 0.977 | locus YJL187C, strain SWE1 (second series), active compounds read low 0.979 | locus YJR043C, strain POL32, active compounds read low 0.995 | locus YJR066W, strain TOR1, active compounds read low 0.993 | locus YJR075W, strain HOC1, active compounds read low 0.992

Source: PubChem BioAssay AID1159580 (chemical genetic matrix, 2015)
